According to PubChem BioAssay (NCATS):
Results filed as inconclusive are left out. Active and inactive are the calls of the source. Calls follow the shape of the dose curve; as a rule, active = well fitted curve in the direction sought with a large enough effect; inconclusive = small, poorly fitted or top-dose-only effect, or another doubt; inactive = no such curve, though single readings can be large; an effect the other way counts as inactive or inconclusive.

Legend:
[1] = qHTS of pediatric cancer cell lines to identify multiple opportunities for drug repurposing: Primary screen for U-2 OS cells (AID 1347096); also: nearly all actives have a fitted effect of over 50% in size
How it was run: (§1)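 Cells (500-1,000/well) in growth media were settled 5 h at 37 degrees C, then given compounds for 48 h. Viability was read as CellTiter-Glo luminescence. Primary runs used MIPE at 11 points (0.78 nM-46 µM) and NPC at 8 points (0.59 nM-46 µM); follow-ups used 11 points.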

[2] = qHTS of pediatric cancer cell lines to identify multiple opportunities for drug repurposing: Primary screen for Saos-2 cells (AID 1347097); also: nearly all actives have a fitted effect of over 40% in size; also: potency is read from the fitted curve at half-maximal effect
How it was run: (§2)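 Plated cells (500-1,000 per well, growth media) were allowed to settle for 5 hours, treated with compound dilutions for 48 hours, then lysed with CellTiter-Glo for 15 min at room temperature before luminescence reading.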

[3] = qHTS of pediatric cancer cell lines to identify multiple opportunities for drug repurposing: Primary screen for SK-N-SH cells (AID 1347098); also: nearly all actives have a fitted effect of over 65% in size; also: potency is read from the fitted curve at half-maximal effect
How it was run: (§3)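 Cells (500-1,000/well) rested 5 h, then received compounds for 48 h; metabolically active cells were measured by CellTiter-Glo luminescence. Final concentrations spanned up to 46 µM (MIPE, 11-point) or 0.59 nM-46 µM (NPC, 8-point) in primary screens, 11-point in follow-ups.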

[4] = qHTS of pediatric cancer cell lines to identify multiple opportunities for drug repurposing: Primary screen for NB1643 cells (AID 1347099); also: nearly all actives have a fitted effect of over 50% in size
How it was run: as §2

[5] = qHTS of pediatric cancer cell lines to identify multiple opportunities for drug repurposing: Primary screen for LAN-5 cells (AID 1347100)
How it was run: as §1

[6] = qHTS of pediatric cancer cell lines to identify multiple opportunities for drug repurposing: Primary screen for BT-12 cells (AID 1347101); also: nearly all actives have a fitted effect of over 25% in size
How it was run: as §3

[7] = qHTS of pediatric cancer cell lines to identify multiple opportunities for drug repurposing: Primary screen for OHS-50 cells (AID 1347103); also: nearly all actives have a fitted effect of over 40% in size; also: potency is read from the fitted curve at half-maximal effect
How it was run: as §3

[8] = qHTS of pediatric cancer cell lines to identify multiple opportunities for drug repurposing: Primary screen for RD cells (AID 1347104); also: nearly all actives have a fitted effect of over 55% in size
How it was run: as §2

[9] = qHTS of pediatric cancer cell lines to identify multiple opportunities for drug repurposing: Primary screen for MG 63 (6-TG R) cells (AID 1347105); also: nearly all actives have a fitted effect of over 50% in size
How it was run: as §2

[10] = qHTS of pediatric cancer cell lines to identify multiple opportunities for drug repurposing: Primary screen for control Hh wild type fibroblast cells (AID 1347106);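 also: series mostly up to about 46 µM; a drop in luminescence marks cytotoxicity and a rise apparent proliferation; nearly all actives have a fitted effect of over 55% in size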
How it was run: as §1

[11] = qHTS of pediatric cancer cell lines to identify multiple opportunities for drug repurposing: Primary screen for Rh30 cells (AID 1347107); also: series mostly up to about 46 µM; nearly all actives have a fitted effect of over 75% in size
How it was run: as §1

[12] = qHTS of pediatric cancer cell lines to identify multiple opportunities for drug repurposing: Primary screen for Rh18 cells (AID 1347102); also: nearly all actives have a fitted effect of over 65% in size
How it was run: as §1

[13] = qHTS of pediatric cancer cell lines to identify multiple opportunities for drug repurposing: Primary screen for Rh41 cells (AID 1347108); also: nearly all actives have a fitted effect of over 70% in size; also: potency is read from the fitted curve at half-maximal effect
How it was run: as §2

Measured: Potency

O=C(O)Cc1ccc(OCCNC[C@H](O)c2ccccc2)cc1
not listed: [12] | [13]
inactive: all other assays above

Oc1cccc2[nH]ccc12
not listed: [3] | [7]
inactive: all other assays above

CC(=O)OC[C@H]1O[C@@H](OC(C)=O)[C@H](OC(C)=O)[C@@H]1OC(C)=O
not listed: [9]
inactive: all other assays above

COc1ccc2cc(C=O)ccc2c1
not listed: [6] | [9] | [12] | [13]
inactive: all other assays above

CCCC(=O)Nc1ccc(O)c(C(C)=O)c1
not listed: [3] | [10]
inactive: all other assays above

Nc1cccc2c(N)cccc12
active: [2] 27.3 µM | [3] 28 µM | [7] 31.7 µM | [13] 30.6 µM
inactive: [1] | [9] | [10]

COC(=O)c1c(Cl)c(Cl)c(C(=O)OC)c(Cl)c1Cl
inactive: all assays above

CC(C)C(C)(C)C(C)(C)C(C)(C)S
not listed: [13]
inactive: all other assays above

NC(=O)COCCN1CCN(C(c2ccccc2)c2ccc(Cl)cc2)CC1 (stereo not drawn)
not listed: [3]
inactive: all other assays above

CCNC(=O)NCCCOc1cccc(CN2CCCCC2)c1
inactive: all assays above

CCC(CN)=C(c1ccccc1)c1ccccc1
not listed: [3] | [7] | [13]
inactive: all other assays above

CCOC(=O)Cn1cccc1-c1nc(-c2ccc(OC)cc2)c(-c2ccc(OC)cc2)s1
not listed: [5] | [7]
inactive: all other assays above

O=C1Cc2cc(Cl)ccc2N1
not listed: [12]
inactive: all other assays above

Cc1ccc(/C=N/n2c(-c3ccccc3)csc2=S)cc1
not listed: [6] | [7] | [9] | [12]
inactive: all other assays above

COCCOCC(OC)OC
inactive: all assays above

Cc1ccc2c(Cl)cc(Cl)c(O)c2n1
not listed: [3]
inactive: all other assays above

CC(C)OC(=O)c1cc2c(OCC(O)CNC(C)(C)C)cccc2[nH]1 (stereo not drawn)
not listed: [7] | [8] | [13]
inactive: all other assays above

Cc1c(N)cccc1C(F)(F)F
not listed: [5] | [9]
inactive: all other assays above

CCO[C@H](Cc1ccc(OCCc2ccc(OS(C)(=O)=O)cc2)cc1)C(=O)O
not listed: [3] | [10] | [11]
inactive: all other assays above

CNC(=O)c1c(I)c(NC(C)=O)c(I)c(C(=O)O)c1I
not listed: [9]
inactive: all other assays above

Nc1nc(=O)n([C@@H]2O[C@H](CO)[C@@H](O)[C@@H]2F)cc1I
not listed: [4] | [6] | [7]
inactive: all other assays above

CCn1ccc(NS(=O)(=O)c2ccc(N)cc2)nc1=O
inactive: all assays above

CCCCNc1ccc(C(=O)OCCN(CC)CC)cc1
inactive: all assays above

COc1cc(S(N)(=O)=O)cc(C(=O)O)c1OC
inactive: all assays above

CCOC(=O)C(=O)c1csc(NC=O)n1
inactive: all assays above
